Source: PubChem BioAssay (several laboratories)
JMJD2C inh: inhibitors of human GASC-1 (JMJD2C) demethylase | Q9H3R0 | GST-JMJD2C(1-420) H3K9me3 demethylation, DELFIA europium | inhibition, % at 2.35 µM | actives 0.069% (n = 330,000);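 active = more than half of a compound's replicate wells show inhibition beyond 50%, single wells judged on their own value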;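 note: signal counts dimethyl H3K9 product captured on neutravidin plate; 0% = median of DMSO wells and 100% = 0.3 times that DMSO median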
Target sequence (Q9H3R0 1-420 limits assumed): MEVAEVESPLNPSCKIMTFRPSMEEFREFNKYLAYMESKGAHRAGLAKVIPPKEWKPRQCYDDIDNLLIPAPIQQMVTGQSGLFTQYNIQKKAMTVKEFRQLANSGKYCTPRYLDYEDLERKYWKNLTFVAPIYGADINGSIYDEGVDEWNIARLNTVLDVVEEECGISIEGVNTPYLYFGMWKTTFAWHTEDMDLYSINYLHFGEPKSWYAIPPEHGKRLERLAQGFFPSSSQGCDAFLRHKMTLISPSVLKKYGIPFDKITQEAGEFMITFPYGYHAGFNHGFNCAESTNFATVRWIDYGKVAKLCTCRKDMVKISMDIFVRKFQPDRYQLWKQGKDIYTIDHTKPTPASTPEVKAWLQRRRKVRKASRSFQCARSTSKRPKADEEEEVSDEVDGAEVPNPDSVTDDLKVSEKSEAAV
Exocytosis inh: lytic granule exocytosis inhibition. actives 0.66% (n = 360,000). inhibition, % at 10 µM. AID 651702. TALL-104 LAMP-1 surface exposure, flow cytometry; cells stimulated with thapsigargin and PMA;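 active = inhibition above about 55%, limit read from the data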
VLA-4 inh: inhibition in a human VLA-4 binding assay; P13612; VLA-4 expressing cells, ligand binding flow cytometry; inhibition, % (about 7 µM as worked out from the volumes in the protocol); actives 0.2% (n = 330,000); in the data active = inhibition above about 50%
V-ATPase pHluor: regulators of yeast V-ATPase proton transport. response, % at 10 µM. actives 0.37% (n = 350,000). S. cerevisiae, pHLuorin cytosolic pH fluorescence. AID 504577; in the data active = response mostly above about 7.3%, no sharp cut-off; inactive = mostly below about 5.4%; note: actives read high
HTR2A ag: agonists of mouse serotonin 5-HT2A receptor (HTR2A). P35363. activation, % at 7.6 µM. actives 0.66% (n = 360,000). AID 624169. CHO-K1 mHTR2A beta-arrestin complementation, luminescence; percent of 30 µM serotonin response;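 active = activation above a run cutoff, the mean activation of all tested compounds plus 3 SD, cut at about 14% in these data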;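 note: 0% = plate median of compound wells and 100% = 30 µM serotonin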
MEX-5 binding: C. elegans MEX-5 TCR-2 RNA binding activity; MEX-5/FITC-TCR2 RNA binding, fluorescence polarization; stronger effect = lower value; activity score (negative = inhibition of binding), % at 10 µM; actives 0.38% (n = 300,000);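 active = inhibition past about -25% in most replicates, and total fluorescence under double the plate's negative control median, limit read from the data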;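 note: 0% = DMSO and -100% = 5 µM competing unlabeled TCR2 RNA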
VLA-4 mod pick: confirmation of allosteric modulators of human VLA-4 integrin | shares compounds with VLA-4 inh | U937 cells, HUTS-21 LIBS mAb binding, flow cytometry; LDV ligand present at threefold Kd | inhibition, % at 6.7 µM | actives 2% (n = 1,300) | AID 2813; in the data active = inhibition above about 40%;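 note: 0% = ligand without compound and 100% = no ligand background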
VATPase regulator: modulates yeast V-ATPase proton transport; S. cerevisiae pHLuorin cytosolic pH; shares compounds with V-ATPase pHluor; actives 2% (n = 980); response, % at 10 µM; in the data active = response above about 24%;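 note: plate controls were vehicle wells for no effect and positive control wells for full effect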
MOR ag counter: OPRM1 agonism in mouse HTR2A counterscreen. activation, % at 9.3 µM. shares compounds with HTR2A ag. actives 5.3% (n = 2,300). U2OS OPRM1 beta-arrestin PathHunter, luminescence; DMSO 0%, DAMGO 9.3 µM 100%. AID 624380;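 active = mean activation above the mean of DMSO-only wells plus 3 SD, cut at about 0.5% in these data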
m5-HT2A ag conf: confirmation of mouse HTR2A serotonin receptor agonists. shares compounds with HTR2A ag. CHO-K1 PathHunter beta-arrestin recruitment, luminescence; DMSO 0%, 30 µM serotonin 100%. activation, % at 7.6 µM. actives 19% (n = 2,300);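 active = mean activation across triplicates above the hit threshold derived in the original primary screen, cut at about 15% in these data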
Granule exo CP1: blocks lytic granule exocytosis | shares compounds with Exocytosis inh | TALL-104 cells, LAMP-1 externalization, flow cytometry; stimulated with PMA plus thapsigargin | inhibition, % at 10 µM | actives 11% (n = 1,500); in the data active = inhibition above about 60%;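 note: 0% = stimulated vehicle wells and 100% = unstimulated wells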
* = called active by the depositor; . = not tested or not shown; ! = not confirmed by another sample. A selection: hits, their analogues and other compounds. The true share with any hit is near 2.2%.

SMILES	JMJD2C inh	Exocytosis inh	VLA-4 inh	V-ATPase pHluor	HTR2A ag	MEX-5 binding	VLA-4 mod pick	VATPase regulator	others
c1ccc2c(c1)Nc1ccccc1S2	2	-4	55*	-1	-4	5	13	.
O=c1[nH]c(=S)n(Cc2ccc(F)cc2)c(O)c1/C=N/N1CCCCC1	6	-1	56*	0	1	-5	-7	.
CCC1(CC)C(=O)NC(=O)N(c2ccccc2)C1=O	.	0	.	-4	-3	.	.	.
Cc1cc(C(=O)C[N+]23CCN(CC2)CC3)c(C)n1-c1ccc(Br)cc1	3	2	5	9.2*	-3	2	.	0
c1ccc2c(c1)CNCc1cnnn1-2	.	-3	.	0	0	.	.	.
CC(NC(=O)N1CC1(C)C)c1ccccc1 (configuration not stated)	.	-9	.	2	0	.	.	.
Nc1cc(Cl)c2nonc2c1[N+](=O)[O-]	-25	16	50*	-2	5	.	32	.
Cc1ccc(-n2c(O)c(/C=C/C=Nc3ccccc3)c(=O)[nH]c2=O)cc1	-7	-1	-27	85*	4	11	.	-16
CCOc1cccc(CNCCc2c(C)[nH]c3ccc(OC(F)(F)F)cc23)c1O	-10	78*	65*	4	27*	1	39	.	MOR ag counter=1.2*;m5-HT2A ag conf=22*;Granule exo CP1=83*
CC12CCC(=O)C=C1CCC1C2CCC2(C)C1CCC2(O)CC#N (configuration not stated)	.	-2	.	12*	0	.	.	3
O=C1NC(=O)N(CCC2=CCCCC2)C(=O)/C1=C\c1cccs1	21	5	3	0	7	-3	.	.
O=C1Nc2ccccc2Sc2ccccc21	-33	4	4	3	-3	-1	.	.
CCN(CC)c1ccc(N=Cc2c(O)n(Cc3ccccc3)c(=O)[nH]c2=O)cc1	0	1	-7	46*!	1	-29*!	-22	-41
COc1cccc(-c2nn(CCC#N)cc2C(=O)Nc2ccccc2Cl)c1	8	-1	2	-1	-5	2	.	.
Cc1ccccc1-c1ccc2n1Cc1cnnn1-c1ccccc1-2	.	-4	.	3	4	.	.	.
COc1ccc2c(c1)c(C(=O)O)c(C)n2C(C)C	20	-1	2	-2	-3	4	.	.
COC(=O)C1=C(c2ccccc2OCc2ccccc2)C[C@@H]2CC[C@H]1N2C(=O)NCc1ccc([N+](=O)[O-])cc1	.	-5	11	-4	-1	.	.	.
COCCNCCOc1ccc(C(C)(C)c2ccccc2)cc1	-4	4	-7	12*	-6	1	.	-2
C=CCSc1nc2c(c(-c3ccsc3)c1C#N)CN(C)CC2	9	4	-17	1	0	-7	.	.
CC(N)Cc1c[nH]c2cc3c(cc12)OCCO3 (configuration not stated)	7	0	-9	3	8	1	.	.
Cc1ccc(S(=O)(=O)N[C@@H](CCCCN)C(=O)CCl)cc1	-4	-2	53*	-8	0	-5	-7	.
CCCCCCCSc1cc(OC)c(CCNC)cc1OC	-11	85*	61*	3	46*	-1	0	.	MOR ag counter=0;m5-HT2A ag conf=17*;Granule exo CP1=48
[N-]=[N+]=NCCN1CCC(O)CCC1=O (configuration not stated)	0	1	-2	26*	-3	2	.	-1
